PubChem BioAssay (NCI)
About 83,000 compounds went through this panel and 20% of them were active in at least one assay; those are over-represented in the sample as a whole.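 Cells were grown in 96-well plates and exposed to the test compound at a single concentration for 48 hours; results are reported as percent growth, with values below 10 considered active.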 Values without a mark were called inactive. Calls of active or inactive are those of the source.

Tests used:
Assay in all cases: NCI-60 one-dose screen, 48 h (100 = growth as untreated, 0 = no growth, -100 = all killed)
Conditions in all cases: 10 µM unless noted
SK-MEL-2 melanoma = test system: SK-MEL-2 melanoma
EKVX NSCLC = test system: EKVX NSCLC
UO-31 renal = test system: UO-31 renal
TK-10 renal = test system: TK-10 renal
ACHN renal = test system: ACHN renal
CAKI-1 renal = test system: CAKI-1 renal
A498 renal = test system: A498 renal
CCRF-CEM leukemia = test system: CCRF-CEM leukemia
MOLT-4 leukemia = test system: MOLT-4 leukemia
SN12C renal = test system: SN12C renal

Compound | growth (SK-MEL-2 melanoma) | growth (EKVX NSCLC) [%] | growth (UO-31 renal) | growth (TK-10 renal) | growth (ACHN renal) | growth (CAKI-1 renal) | growth (A498 renal) | growth (CCRF-CEM leukemia) | growth (MOLT-4 leukemia) | growth (SN12C renal)
CCOC(=O)Nc1ccc(-c2nc(-c3cccc(OCCN4CCOCC4)c3)c(-c3ccnc(Br)c3)[nH]2)cc1 | 40.2% | 61.1 | 21.5% | 87.4% | 43.9% | 51.3% | 49.9% | 26.4% | 7.57% (active) | –
CCc1ccc(Oc2c(-c3ccc(OCCc4cccc(C(F)(F)F)c4)cc3O)n[nH]c2C(F)(F)F)cc1 | 55.4% | 50.1 | 16.1% | 58.4% | 16.6% | 63.3% | 35.9% | 11.6% | 4.53% (active) | –
CCN1C(=O)N(CC)C2Nn3c(s/c(=C4\C(=O)Nc5ccccc54)c3=O)=NC21 (stereo not given) | 61.2% | 83.2 | 54.8% | 13.7% | 53.7% | 37.9% | -2.29% (active) | 35.9% | 59% | –
C=CCNc1ccc2c3c(cccc13)C(=O)N(N1C(=O)c3cccc4cccc(c34)C1=O)C2=O | 107% | 92.8 | 81.1% | 105% | 103% | 94.1% | 119% | 109% | 101% | –
CNCCCC12CCC(c3ccccc31)c1ccccc12 | 100% | 87.9 | 58% | 80.2% | 80.6% | 83.4% | 93.7% | 84.7% | 89.6% | –
COc1cc(/C=N/NC(=O)c2ccc(C)nc2)cc(OC)c1OC | 79.3% | 90.4 | 65.6% | 81.3% | 91.2% | 79.8% | 93.2% | 87% | 57.8% | –
COc1cc2cc(Oc3ccc(NC(=O)Nc4ccc(F)c(C(F)(F)F)c4)cc3)c(C)nc2cc1OCCN1CCOCC1 | 14.8% | 16.2 | 30.1% | 35.1% | 9.37% (active) | 25.8% | 38.7% | 5.44% (active) | 0.0203% (active) | –
O=S(=O)(NCCCNc1cc(-c2c(-c3cccc(O)c3)nc3sccn23)ccn1)c1cccc2ccccc12 | 59.8% | – | 27.6% | 82.7% | 38.9% | 36.1% | 59% | 21.2% | 26.4% | 21.1%
O=C1/C(=C/c2ccc(F)cc2)Sc2c(Br)cccc21 | 63.5% | – | 42% | – | 76.5% | 81.5% | 92.9% | 86.2% | 81.5% | 62.7%
CC1Cc2ccccc2N1NC(=O)c1ccc(Cl)c(S(N)(=O)=O)c1 (stereo not given) | 99.4% | – | 83.6% | 101% | 98% | 94.5% | 114% | 95.9% | 86.5% | 96.3%
COC1=C(C)C(=O)c2c(c(CCCl)c3n2CCC3OC(C)=O)C1=O (stereo not given) | -45.6% (active) | – | -60.9% (active) | -37.9% (active) | -3.88% (active) | 0.742% (active) | -87.8% (active) | 50.2% | 34.4% | 3.34% (active)
CCCCn1c(=O)c(-c2cc(-c3ccc(Cl)cc3)nc(-c3ccc(Cl)cc3)c2)cc2cc(Cl)ccc21 | 120% | – | 88.4% | 107% | 107% | 94.3% | 123% | 104% | 104% | 91.2%
CCCCCCN1C(=O)/C(=c2\sc3n(c2=O)C2C(NN=3)N(CC)C(=O)N2CC)c2ccccc21 (stereo not given) | 50.1% | – | -2.09% (active) | 3.21% (active) | -43% (active) | 4.26% (active) | -5.48% (active) | 37.8% | 49.4% | 19.1%
CCOC(=O)c1c(C)nc2c(c1N)CC(=O)N2Cc1ccc(F)cc1 | 92.6% | – | 88.6% | 97.3% | 95.7% | 92.9% | 64.1% | 85.3% | 85% | 93.2%
CCc1ccccc1-n1c(N)c(C#N)c(-c2ccc(Cl)cc2)c(C#N)c1=O | 117% | – | 76.9% | 157% | 107% | 103% | 127% | -18.3% (active) | 105% | 106%
CSc1ccc2c(c1)c(CCN)c(C)n2Cc1ccc(Cl)c(Cl)c1 | -66.1% (active) | – | -91% (active) | – | -85.5% (active) | -92.5% (active) | -91.8% (active) | -56.2% (active) | -64.6% (active) | -80.2% (active)
COc1ccc(-c2c(C(=O)NS(C)(=O)=O)n(Cc3cccc(C(F)(F)F)c3)c3ccccc23)cc1 | 101% | – | 73% | 105% | 91.8% | 80.1% | 80.1% | 75.5% | 90.3% | 85.2%
O=C(Nc1ccc(F)cc1F)c1cc(F)ccc1O | -20% (active) | – | -16.1% (active) | 22.9% | 7.4% (active) | 3.45% (active) | -37.5% (active) | 30.4% | 5.84% (active) | -3.45% (active)

Compound | growth (SK-MEL-2 melanoma) | growth (EKVX NSCLC) [%] | growth (UO-31 renal) | growth (TK-10 renal) | growth (ACHN renal) | growth (CAKI-1 renal) | growth (A498 renal) | growth (CCRF-CEM leukemia) | growth (MOLT-4 leukemia) | growth (SN12C renal)
N#CC1=C(N)Oc2c(sc3c(Br)cccc23)C1c1ccc(Br)cc1 (stereo not given) | 8.78% (active) | – | 36.3% | 54.6% | 56% | 32.8% | 23.9% | 10.1% | 7.14% (active) | 25.8%
Nc1nn(C(=O)Nc2ccc(Cc3ccccc3)cc2)c2ccc(Cl)cc12 | 68.7% | – | 43.5% | 79.7% | 39.9% | 44% | 106% | 74% | 25.6% | –
NC[C@@H]1O[C@H](O[C@@H]2[C@@H](CO)OC(O[C@@H]3[C@@H](O)[C@H](N)C[C@H](N)[C@H]3OC3O[C@H](CN)[C@@H](O)[C@H](O)[C@H]3N)[C@@H]2O)[C@H](N)[C@@H](O)[C@@H]1O (stereo not given in full) | – | 98.4 | 109% | 120% | 105% | 99.5% | 108% | 97.5% | 112% | 117%
O=C1c2ccccc2NC(n2sc3ccccc3c2=O)N1c1ccccc1 (stereo not given) | 99.5% | – | 78.4% | 109% | 99.6% | 93.9% | 89.2% | 104% | 99.4% | 98.4%
CCOC(=O)c1cn2ncnc(Oc3ccc(NC(=O)NCCN4CCN(C)CC4)c(Cl)c3)c2c1C | 91.9% | – | 61.7% | 97.5% | 80% | 76.3% | 77.9% | 44.3% | 57.2% | 65%
NS(=O)(=O)c1ccc(N=Nc2ccc(-c3nn4cc(-c5ccccc5)nc4s3)cc2)cc1 | 99.4% | – | 89.4% | 88.5% | 99.8% | 85.9% | 97.5% | 111% | 105% | 108%
Fc1cc(-c2nnc3sc(-c4ccc(Cl)cc4Cl)nn23)c(Cl)cc1Cl | 94.7% | – | 73% | 109% | 73.7% | 86.5% | 109% | -78.6% (active) | 134% | 82.8%
CCc1ccc(Oc2c(-c3ccc(OCc4ccc(Cl)cc4)cc3O)nn(C)c2C(F)(F)F)cc1 | -30.7% (active) | – | -22.9% (active) | -1.88% (active) | 5.42% (active) | 3.34% (active) | -22.6% (active) | 1.82% (active) | -13.6% (active) | 4.95% (active)
Cc1cc(C)c(-c2c(N)cc(Br)cc2Br)c(N)c1 | 44.1% | – | 61.5% | 72% | 75.1% | 50.3% | 70.9% | 26.4% | 34.4% | 68.7%
Cc1cc2nc3ccc(N=Nc4ccc(N(C)C)cc4)cc3n(-c3ccccc3)c-2cc1=N | -94.6% (active) | – | -91.2% (active) | -82.2% (active) | -92% (active) | -96.5% (active) | -46.9% (active) | -47.3% (active) | 0.81% (active) | -52.8% (active)
CCCCCCCCCCCCCCCCCC1OCC(COC(=O)O[C@]2(CC)C(=O)OCc3c2cc2n(c3=O)Cc3cc4ccccc4nc3-2)O1 (stereo not given in full) | 116% | – | 73.1% | 95.5% | 62.9% | 65.7% | 88.6% | 29.2% | 43.3% | 49%
c1cc(NCCc2ccncc2)nc(-n2cnc3ccccc32)c1 | 86.8% | – | 74.9% | – | 65.4% | 81.2% | 69.3% | 99.8% | 86.4% | 90.4%
C[N+]1=C(/C=C/c2ccc(O)c3ncccc23)C(C)(C)c2ccccc21 | 44.9% | – | 30.6% | 97.1% | 31% | 25.7% | 101% | 75.8% | 56.1% | 42.7%
Oc1c(I)cc(I)cc1CNCCCN(Cc1ccccn1)Cc1ccccn1 | -30.9% (active) | – | -100% (active) | -78.5% (active) | -100% (active) | -96.1% (active) | -98.4% (active) | 3.65% (active) | -10.5% (active) | –
CCOC(=O)c1c2c(n(-c3ccc(C#N)cc3)c1-c1ccccc1)C=CCC2 | 79.6% | – | 81.8% | 96.5% | 86.8% | 76.4% | 96.7% | 95.8% | 81.2% | 101%
NCCNc1nc2ccccc2c2c(=O)c3cccc(F)c3sc12 | 102% | – | 40.7% | 71.7% | 34.2% | 39.6% | 59.7% | 34.5% | 7.98% (active) | 47.5%
COc1ccc(-n2c(N)c(-c3nc4ccccc4[nH]3)cc(C#N)c2=O)cc1 | 105% | – | 77.8% | 103% | 75.9% | 92.3% | 64% | 98.3% | 99.3% | 85%
